Screening data from PubChem.
697 NFkB inh: lowers PMA/ionomycin-induced NF-kB signal in 697 B cells | 697 B-cell NF-kB luciferase reporter, 16 h | inhibition, % at 4 µM | hit rate 0.33% among 330,000 | AID 435022; in the data active = inhibition above about 35%
Jurkat NFkB inh: lowers PMA/ionomycin-induced NF-kB signal in Jurkat cells; hit rate 0.53% among 330,000; PMA/ionomycin-induced NF-kB luciferase reporter, luminescence; inhibition, % at 4 µM; in the data active = inhibition above about 50%
SMARCA2 activ: SMARCA2 function activation, primary screen. activation, % at 9.1 µM. hit rate 1% among 370,000. AID 652017. MG213 cells, MMTV-luciferase reporter, dexamethasone, overnight; in the data active = activation above about 7.8%;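 note: 0% = vehicle wells and 100% = reference activator wells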
esBAF inh: inhibitors of esBAF chromatin remodeling in mouse ES cells. hit rate 2% among 350,000. Bmi1-luciferase knock-in reporter, 24 h; 100% = twice the neutral-well signal. reporter increase, % at 12.5 µM. AID 602393; in the data active = activation above about 40%;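 note: 0% = median of the plate's neutral control wells and 100% = double that signal; a rise in the Bmi1 reporter signal indicates esBAF inhibition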
Gli-Sufu antag: antagonists of Gli-Sufu signaling. inhibition, % at 5 µM. Sufu-KO-LIGHT fibroblasts, Gli luciferase reporter luminescence. hit rate 0.74% among 340,000. AID 588413;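 active = inhibition above about 55%, limit read from the data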;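 note: 0% = DMSO-treated cells and 100% = wells with medium but no cells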
SMARCA2 conf: confirmation of SMARCA2 (BRM) function activators. shares compounds with SMARCA2 activ. MG213 cells, MMTV-luciferase with dexamethasone, luminescence, overnight; MG213 cells expressing E1A, Rb sequestered; DMSO wells 0%, reference activator 100%. activation, % at 9.1 µM. hit rate 30% among 3,500. AID 652260;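 active = activation above its plate's cutoff, the mean activation of tested wells plus 3 SD, cut at about 7.9% in these data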
GAL4-VP16 Luc: counter-screen for SMARCA2 activators: GAL4-VP16 luciferase reporter activation. shares compounds with SMARCA2 activ. hit rate 41% among 3,500. activation, % at 9.1 µM. HEK293 GAL4-VP16 pG5luc reporter, luciferase luminescence; scaled: DMSO wells 0%, SAHA wells 100%;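 active = activation above the solvent-only control well mean plus 3 SD, averaged across control plates, cut at about 5.2% in these data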
Starred values were filed as active, the others as inactive. A selection: hits, their analogues and other compounds. The true share with any hit is near 3.3%.

What do the screens show for `C/C(=N/NC(=O)c1ccc2c(c1)OCO2)c1ccc(NC(=O)c2ccc(F)cc2)cc1`?
697 NFkB inh: -15.4; Jurkat NFkB inh: -49.8; SMARCA2 activ: 8.3*; esBAF inh: 35.1; Gli-Sufu antag: -17.7; SMARCA2 conf: 6.3; GAL4-VP16 Luc: 7.2*

What do the screens show for `CCc1ccc(NC(=O)CNC(=O)Cn2ccc3ccccc3c2=O)cc1`?
697 NFkB inh: 8.2; Jurkat NFkB inh: 12.7; SMARCA2 activ: 9.1*; esBAF inh: -4.1; Gli-Sufu antag: 8.6; SMARCA2 conf: -0.1; GAL4-VP16 Luc: 1.7

How did C[C@@H]1CN([C@H](C)CO)C(=O)Cc2cc(NC(=O)Cc3ccccc3)ccc2O[C@@H]1CN(C)C(=O)Nc1ccc2c(c1)OCO2 do in these assays?
esBAF inh: -2.1

Results for O=C(NCC[C@H]1CC[C@@H](NS(=O)(=O)Cc2ccccc2)[C@@H](CO)O1)C1CCC1 ?
esBAF inh: -0.6

How did COCCNC(=O)CN1CCCCCC1 do in these assays?
697 NFkB inh: 4.5; Jurkat NFkB inh: -2.6; SMARCA2 activ: 8.3*; esBAF inh: 4.1; Gli-Sufu antag: 1.7; SMARCA2 conf: 2.3; GAL4-VP16 Luc: 1.1

Results for COc1cc2cc(C(=O)NCCc3ccccc3)[nH]c2cc1OC ?
697 NFkB inh: 4.3; Jurkat NFkB inh: -28.2; SMARCA2 activ: -2.0; esBAF inh: 1.7; Gli-Sufu antag: -15.3

Results for C/C(=N\NC(=O)c1cccs1)c1cccnc1 ?
697 NFkB inh: 11.7; Jurkat NFkB inh: -18.4; SMARCA2 activ: 8.4*; Gli-Sufu antag: -6.4; SMARCA2 conf: -0.3; GAL4-VP16 Luc: 0.6

What do the screens show for `CN(Cc1cccc2cnccc12)C(=O)c1cc(COc2ccc(F)cc2F)on1`?
697 NFkB inh: -40.2; Jurkat NFkB inh: 11.4; SMARCA2 activ: -3.5; Gli-Sufu antag: 43.4

How did Cc1ccc(C(=O)CCNc2cccc(Br)c2)o1 do in these assays?
697 NFkB inh: 0.2; Jurkat NFkB inh: 12.9; SMARCA2 activ: 8.8*; Gli-Sufu antag: -11.1; SMARCA2 conf: 2.3; GAL4-VP16 Luc: 1.2

Results for COc1ccccc1-c1cn(CC[C@@H]2CC[C@H](NC(=O)NC(C)C)[C@H](CO)O2)nn1 ?
esBAF inh: 2.5

Results for C[C@@H]1CN([C@@H](C)CO)C(=O)Cc2cc(NS(=O)(=O)c3ccc(F)cc3)ccc2O[C@H]1CN(C)C ?
esBAF inh: -1.9

Results for O=c1c(=NNc2ccccc2Cl)c(=O)c2ccccc12 ?
SMARCA2 activ: 8.4*; esBAF inh: -13.6; Gli-Sufu antag: 28.9; SMARCA2 conf: 0.3; GAL4-VP16 Luc: 4.7

What do the screens show for `O=c1nccc(N/N=C/c2ccccc2)[nH]1`?
697 NFkB inh: -46.8; Jurkat NFkB inh: -35.7; SMARCA2 activ: 8.2*; esBAF inh: 7.9; Gli-Sufu antag: -31.8; SMARCA2 conf: 6.4; GAL4-VP16 Luc: 4.1

What do the screens show for `O=C(NCC1CC1)[C@@H]1[C@@H](CO)[C@@H]2Cn3c(ccc(C4=CCCCC4)c3=O)[C@@H]2N1Cc1ccccc1F`?
esBAF inh: 3.4

How did CN1CCN(C(=S)NC(=O)/C=C/c2ccccc2)CC1 do in these assays?
697 NFkB inh: 5.4; Jurkat NFkB inh: 3.7; SMARCA2 activ: 8.3*; esBAF inh: -0.6; Gli-Sufu antag: 0.7; SMARCA2 conf: 1.2; GAL4-VP16 Luc: 0.9

What do the screens show for `O=C(Nc1ccc(NC(=O)c2ccccc2F)cc1)c1cccs1`?
697 NFkB inh: -22.6; Jurkat NFkB inh: -90.4; SMARCA2 activ: 8.8*; esBAF inh: 73.6*; Gli-Sufu antag: -58.8; SMARCA2 conf: 4.8; GAL4-VP16 Luc: 7.7*

How did Cc1ccc(C(=O)COc2cc(C)nc3nncn23)cc1 do in these assays?
697 NFkB inh: 2.9; Jurkat NFkB inh: 2.7; SMARCA2 activ: 10.9*; esBAF inh: -9.4; Gli-Sufu antag: -5.5; SMARCA2 conf: -1.5; GAL4-VP16 Luc: 2.0

What do the screens show for `Cc1ccccc1-c1nc2sc3c(c2c(=O)o1)CCC3`?
697 NFkB inh: 6.6; Jurkat NFkB inh: -3.3; SMARCA2 activ: 0.1; esBAF inh: 7.5; Gli-Sufu antag: -0.9

What do the screens show for `COc1ccc(N(CC(=O)Nc2ccccc2OC)S(=O)(=O)c2ccc(NC(C)=O)cc2)cc1`?
697 NFkB inh: -49.7; Jurkat NFkB inh: 42.8; SMARCA2 activ: -1.8; esBAF inh: -2.5; Gli-Sufu antag: 0.3

How did CCc1nn(CC(=O)N2CCN(c3ccc(OC)cc3)CC2)c(=O)c2cc3occc3n12 do in these assays?
697 NFkB inh: -4.0; Jurkat NFkB inh: -10.8; SMARCA2 activ: 8.4*; esBAF inh: 3.6; Gli-Sufu antag: -8.5; SMARCA2 conf: 0.4; GAL4-VP16 Luc: 3.3

What do the screens show for `COc1ccc(/C=N/Nc2cc(C)nc3ccc(Br)cc23)cc1`?
697 NFkB inh: -6.7; Jurkat NFkB inh: 31.3; SMARCA2 activ: 9.4*; esBAF inh: -43.1; Gli-Sufu antag: 19.5; SMARCA2 conf: 3.7; GAL4-VP16 Luc: 1.3

What do the screens show for `COc1cccc(NC(=O)c2ccc(CN3CCOCC3)cc2)c1`?
697 NFkB inh: -39.7; Jurkat NFkB inh: -62.9; SMARCA2 activ: 3.3; esBAF inh: 39.7; Gli-Sufu antag: -49.8

Results for CCCN(C)C[C@H]1OCCCC[C@H](C)Oc2ccc(N(C)C)cc2C(=O)N([C@@H](C)CO)C[C@H]1C ?
esBAF inh: -0.9

Results for Cc1noc(C)c1NC(=O)N(C)C[C@H]1Oc2c(NC(=O)Nc3ccc(C(F)(F)F)cc3)cccc2C(=O)N([C@@H](C)CO)C[C@H]1C ?
esBAF inh: -2.0

How did Cc1ccc2nc3c(cc(C(=O)NCc4ccco4)c(=N)n3C3CCCC3)c(=O)n2c1 do in these assays?
697 NFkB inh: 0.8; Jurkat NFkB inh: 15.1; SMARCA2 activ: 9.1*; SMARCA2 conf: 15.2*; GAL4-VP16 Luc: 3.3

Results for CN1C(=O)c2cc(NC(=O)c3cscn3)ccc2OC[C@H]2O[C@H](CC(=O)N3CCCCC3)CC[C@@H]21 ?
esBAF inh: -0.5

What do the screens show for `O=C(C[C@@H]1C[C@@H]2c3cc(NC(=O)Cc4ccncc4)ccc3O[C@@H]2[C@H](CO)O1)NCc1ccc2c(c1)OCO2`?
esBAF inh: -2.2

How did COCCNC(=O)C[C@@H]1CC[C@H]2[C@@H](COc3ccc(NC(=O)c4cc(C)on4)cc3C(=O)N2C)O1 do in these assays?
esBAF inh: -0.9

What do the screens show for `O=C(Nc1ccc(F)cc1)Nc1ccc2c(c1)[C@H]1C[C@@H](CC(=O)N3CCOCC3)O[C@@H](CO)[C@H]1O2`?
esBAF inh: -2.6

How did COc1cc2nc(C3CCC3)nc(N3CCN(c4ccccc4OC)CC3)c2cc1OC do in these assays?
697 NFkB inh: -53.5; Jurkat NFkB inh: 16.7; SMARCA2 activ: 9.4*; Gli-Sufu antag: 4.4; SMARCA2 conf: -2.2; GAL4-VP16 Luc: 0.5

How did CN(c1cccc(NC(=O)COc2ccc(Cl)cc2Cl)c1)S(C)(=O)=O do in these assays?
697 NFkB inh: -6.7; Jurkat NFkB inh: -50.7; SMARCA2 activ: 9.4*; esBAF inh: 37.5; Gli-Sufu antag: 0.3; SMARCA2 conf: 0.3; GAL4-VP16 Luc: 9.1*
